{"source": "PubChem BioAssay AID1488", "about": "(Vanderbilt High Throughput Screening Facility, 2009)", "note": "Out of some 1,700 compounds screened, about 310 (18%) were called active. About 25% were inconclusive and are not listed. Many of the other results were omitted from the sample, so actives are more common in it than they were. A number with no mark means an inactive call.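 How the source made its calls: active means fluorescence change differs from the solvent-only DMSO control mean at a set confidence level in both duplicate runs; inconclusive means differs from solvent-only control mean in just one of two runs; inactive means the rest.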", "data": [{"biological_target": "Muscarinic acetylcholine receptor M1 (Rattus norvegicus) (UniProt P08482)", "sequence (P08482 whole entry, looked up)": "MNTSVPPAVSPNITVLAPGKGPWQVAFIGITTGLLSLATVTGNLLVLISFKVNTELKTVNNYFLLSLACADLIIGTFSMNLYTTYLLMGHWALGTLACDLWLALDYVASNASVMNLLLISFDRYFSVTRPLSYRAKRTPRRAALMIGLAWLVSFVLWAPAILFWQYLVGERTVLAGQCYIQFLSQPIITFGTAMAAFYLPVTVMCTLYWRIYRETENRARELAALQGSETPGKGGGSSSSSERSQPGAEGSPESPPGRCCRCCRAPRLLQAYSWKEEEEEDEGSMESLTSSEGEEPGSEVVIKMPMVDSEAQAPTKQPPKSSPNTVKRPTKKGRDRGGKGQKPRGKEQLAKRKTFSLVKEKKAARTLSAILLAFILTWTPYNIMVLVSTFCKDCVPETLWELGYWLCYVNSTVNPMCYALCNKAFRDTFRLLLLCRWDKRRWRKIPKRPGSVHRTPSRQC", "assay": "direct agonism at rat M1 receptor – CHO-M1 cells, Fluo-4 calcium, duplicate retest, confirmation (AID 1488);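 further: an EC20 dose of acetylcholine follows compound addition during the same imaging run; raw fluorescence intensity difference in instrument units with no normalization to controls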", "conditions": "Fluo-4 calcium fluorescence, agonist mode, at 10 µM, actives lie on both sides", "values": [{"smiles": "COc1ncnc2c1N=C1CC(C)(C)CC(N)=C1S2", "fluorescence change (max-min)": "175 (active)"}, {"smiles": "O=C(Nc1cccc(NC(=O)N2CCN(c3ccccc3)CC2)c1)N1CCN(c2ccccc2)CC1", "fluorescence change (max-min)": 1.01}, {"smiles": "N#CC1=C(N)Oc2c(sc3ccccc23)C1c1ccco1", "note": "(stereo not given)", "fluorescence change (max-min)": "140 (active)"}, {"smiles": "COc1ccccc1NC1=NC(c2ccc(Cl)cc2)N=C(N)N1", "note": "(stereo not given)", "fluorescence change (max-min)": "-28.2 (active)"}, {"smiles": "Cc1nc(CNS(=O)(=O)c2ccc(Oc3ccccc3)cc2)cs1", "fluorescence change (max-min)": -2.69}, {"smiles": "CCOC(=O)C1CCCN(Cc2nc(N)nc(Nc3ccc(C)cc3)n2)C1", "note": "(stereo not given)", "fluorescence change (max-min)": "127 (active)"}, {"smiles": "O=C(COC(=O)CCc1c[nH]c(=O)[nH]1)Nc1ccccc1Cl", "fluorescence change (max-min)": 13.2}, {"smiles": "COc1ccc2nc(N3CCCC(O)C3)c(C#N)cc2c1", "note": "(stereo not given)", "fluorescence change (max-min)": "206 (active)"}, {"smiles": "O=C(NCCc1ccc2c(c1)OCCO2)c1cc2ccccc2o1", "fluorescence change (max-min)": 25}, {"smiles": "CCOC(=O)CSc1nc2c(sc(=S)n2CCc2ccccc2)c(=O)n1Cc1ccco1", "fluorescence change (max-min)": "-34.1 (active)"}, {"smiles": "O=C(NCCC1=CCCCC1)C1CCN(Cc2cnn(-c3ccccc3)c2-n2cccc2)CC1", "fluorescence change (max-min)": "-25.7 (active)"}, {"smiles": "Cc1cccn2c(=O)c3cc(C#N)c(=NC(=O)c4cccnc4)n(CC4CCCO4)c3nc12", "note": "(stereo not given)", "fluorescence change (max-min)": "310 (active)"}, {"smiles": "Cn1c(=O)c2c(nc(SCC(=O)Nc3ccccc3N3CCCCC3)n2C)n(C)c1=O", "fluorescence change (max-min)": -20.5}, {"smiles": "COc1ccccc1Cc1nc(-c2ccc(C)cc2)no1", "fluorescence change (max-min)": -14}, {"smiles": "CC(C[N+](C)(C)C)OC(N)=O", "note": "(stereo not given)", "fluorescence change (max-min)": "389 (active)"}, {"smiles": "CC(NC(=O)CSc1nc2c(cc1C#N)CN(C)CC2)c1ccccc1", "note": "(stereo not given)", "fluorescence change (max-min)": 41.3}, {"smiles": "CCOC(=O)c1cc2n(c1N)-c1ccccc1C2=O", "fluorescence change (max-min)": "1700 (active)"}, {"smiles": "COc1ccc(CCNC(=O)c2ccco2)cc1", "fluorescence change (max-min)": -16.3}, {"smiles": "COC(=O)c1ccc(CSc2nc3ccccc3c(=O)n2-c2cccc(OC)c2)o1", "fluorescence change (max-min)": -9.69}, {"smiles": "CCOc1ccc2nc(N3CCCN(C(=O)Nc4ccccc4C)CC3)c(C#N)cc2c1", "fluorescence change (max-min)": "282 (active)"}, {"smiles": "COCCNC(=O)C(c1ccc(C)o1)N(Cc1cccs1)C(=O)c1snc(C(N)=O)c1N", "note": "(stereo not given)", "fluorescence change (max-min)": -1.36}, {"smiles": "Cn1c(C(=O)NCCc2ccsc2)cc2c(=O)n(C)c3ccccc3c21", "fluorescence change (max-min)": -12.8}, {"smiles": "O=C1c2ccccc2-c2ncnc3c(N4CCOCC4)cc(N4CCOCC4)c1c23", "fluorescence change (max-min)": -15.7}, {"smiles": "Fc1ccc2[nH]c3c(N4CCSCC4)ncnc3c2c1", "fluorescence change (max-min)": 6.07}, {"smiles": "O=C(CSc1nc2ccccc2o1)N1CCN(c2ccc(Cl)cc2)CC1", "fluorescence change (max-min)": "-34.5 (active)"}, {"smiles": "Cc1nn2c(c1-c1ccccc1)N=C(c1ccco1)CC2c1ccccc1", "note": "(stereo not given)", "fluorescence change (max-min)": 21.8}, {"smiles": "O=C(CSc1nnc(-c2ccco2)n1Cc1ccccc1)NC(=O)NCc1ccco1", "fluorescence change (max-min)": -3.05}, {"smiles": "CC(=O)Nc1ccc(NC(=O)CN2CCCC(C)C2)c(Cl)c1", "note": "(stereo not given)", "fluorescence change (max-min)": -10.1}, {"smiles": "O=C(Nc1ccccc1N1CCN(C(=O)c2ccccc2)CC1)c1ccc2c(c1)OCO2", "fluorescence change (max-min)": -2.28}, {"smiles": "c1ccc2c(c1)OCC(CNc1ncnc3nc[nH]c13)O2", "note": "(stereo not given)", "fluorescence change (max-min)": "512 (active)"}, {"smiles": "CN1C(=O)c2ccc(NC(=O)c3c(F)c(F)c(F)c(F)c3F)cc2C1=O", "fluorescence change (max-min)": 1.53}, {"smiles": "CC(=O)OC(C)C[N+](C)(C)C", "note": "(stereo not given)", "fluorescence change (max-min)": "529 (active)"}, {"smiles": "c1n[nH]c(NCc2ccc3c(c2)OCO3)n1", "fluorescence change (max-min)": -9.45}, {"smiles": "CCN(CC)c1ccc2oc(=O)c(C)nc2c1", "fluorescence change (max-min)": "165 (active)"}, {"smiles": "O=C(Cn1cc(C(=O)c2cccs2)c2ccccc21)NCc1cccs1", "fluorescence change (max-min)": -4.9}, {"smiles": "CCCN1CC=C2C(C#N)=C(N)C(C#N)(C#N)C(c3cc(OC)ccc3OC)C2C1", "note": "(stereo not given)", "fluorescence change (max-min)": "85.5 (active)"}, {"smiles": "CCOc1ccc(NC(=O)N2CC=C(n3c(=O)[nH]c4ccccc43)CC2)cc1", "fluorescence change (max-min)": -24}, {"smiles": "CC(C)(C)c1cc(CN2CCN(CCC#N)CC2)cc(C(C)(C)C)c1O", "fluorescence change (max-min)": 23.3}, {"smiles": "O=C(CC1Nc2ccccc2NC1=O)Nc1ccccc1", "note": "(stereo not given)", "fluorescence change (max-min)": -7.08}, {"smiles": "CCc1nc(Nc2ccc3nccnc3c2)c2oc3ccccc3c2n1", "fluorescence change (max-min)": -1.32}, {"smiles": "CCOc1ccc2[nH]c(=O)c(CN(Cc3nnnn3Cc3ccccc3)CC3CCCO3)cc2c1", "note": "(stereo not given)", "fluorescence change (max-min)": 19.2}, {"smiles": "FC(F)(F)COc1nc(N2CCCCC2)nc(N2CCNCC2)n1", "fluorescence change (max-min)": -8.96}, {"smiles": "COc1ccccc1N1CCN(C(=O)c2c(-c3c(Cl)cccc3Cl)noc2C)CC1", "fluorescence change (max-min)": -19.2}, {"smiles": "Cc1cc(NC(=O)COc2ccc(Cl)cc2Cl)n(CCC#N)n1", "fluorescence change (max-min)": -3.95}, {"smiles": "Cc1ccc2oc(=O)c3cnn(CC(=O)N4CCN(c5ccccn5)CC4)c3c2c1", "fluorescence change (max-min)": -16.8}, {"smiles": "CCN(CC)c1ccc2cc(C(=O)O)c(=O)oc2c1", "fluorescence change (max-min)": "153 (active)"}, {"smiles": "O=C(NCc1ccccn1)c1ccc2nc(-c3ccco3)c(-c3ccco3)nc2c1", "fluorescence change (max-min)": 28.5}, {"smiles": "O=C(CSc1nnc(Cn2cnc3ccccc32)o1)c1ccccc1", "fluorescence change (max-min)": -8.96}, {"smiles": "Cc1cc2cc(CN(Cc3cccs3)Cc3nnnn3CC3CCCO3)c(=O)[nH]c2cc1C", "note": "(stereo not given)", "fluorescence change (max-min)": 7.46}, {"smiles": "CC1CCCC(C)N1C(=O)CN1CCN(c2nc(-c3ccc(F)cc3)cs2)CC1", "note": "(stereo not given)", "fluorescence change (max-min)": -5.14}, {"smiles": "CC(C)OCCCNc1ncnc2c1[nH]c1ccc(F)cc12", "fluorescence change (max-min)": "51.6 (active)"}, {"smiles": "COc1cccc2c(C)c(C(=O)O)[nH]c12", "fluorescence change (max-min)": 4.27}, {"smiles": "C(=N\\n1cnnc1)/c1cccnc1", "fluorescence change (max-min)": -17.4}, {"smiles": "CCOc1cc(-c2nc3cc(C)ccn3c2NCC2CCCO2)ccc1O", "note": "(stereo not given)", "fluorescence change (max-min)": "-30.6 (active)"}, {"smiles": "COc1cccc(-n2cc3c(c2-c2ccccc2)c(=O)n(C)c(=O)n3C)c1", "fluorescence change (max-min)": -22.4}, {"smiles": "CCOc1cc(N2CCOCC2)c(OCC)cc1NC(=O)COc1cccc2cccnc12", "fluorescence change (max-min)": -14.8}, {"smiles": "c1cnn(-c2cc(N3CCOCC3)ncn2)c1", "fluorescence change (max-min)": -19}, {"smiles": "Cc1ccc(S(=O)(=O)Nc2ccc3ncccc3c2)cc1", "fluorescence change (max-min)": 17.4}, {"smiles": "O=C(O)c1ccc(COCC(F)(F)F)cc1", "fluorescence change (max-min)": -6.5}, {"smiles": "CCOc1nc(-c2ccc(OC)cc2)ccc1-c1noc(-c2cc(OC)c(OC)c(OC)c2)n1", "fluorescence change (max-min)": -5.3}, {"smiles": "O=C(c1ccccc1)c1ccc(OC(=O)N2CCCC2)cc1", "fluorescence change (max-min)": -8.75}, {"smiles": "CCN=C1SC(CC(=O)Nc2ccc(C)cc2)C(=O)N1CC", "note": "(stereo not given)", "fluorescence change (max-min)": "-26.1 (active)"}, {"smiles": "COc1ccc(C(C(O)C(=O)c2c[nH]c3ccccc23)N2CCN(c3ccccc3)CC2)cc1", "note": "(stereo not given)", "fluorescence change (max-min)": -11.7}, {"smiles": "Cc1ccc(C(=O)COc2cccc(NC(=O)c3ccco3)c2)cc1", "fluorescence change (max-min)": "131 (active)"}, {"smiles": "O=C(Nc1nc(-c2ccc3c(c2)OCO3)cs1)c1ccncc1", "fluorescence change (max-min)": -8.33}]}]}
